# AMA1 RON2 block: disrupts binding of P. falciparum AMA1 to RON2; AID 720542; Potency, µM (highest dose often 58.2 µM), inactives show at the top dose activity change, negative = inhibition, actives largely listed as inhibitors; AlphaScreen AMA1-biotinylated RON2 peptide binding; 360,000 compounds, 0.2% hits;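 also: 0% = vehicle wells and -100% = peptide control; nearly all actives have a fitted effect of over 45% in size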
#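 AMA1 (3D7) with his tag at 25 nM final met compounds first, then biotinylated RON2 peptide at 25 nM; detection used donor plus acceptor beads, 10 µg/mL apiece, read by AlphaScreen after 30 min at room temperature.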
# Pf growth 48h: inhibits P. falciparum growth in the first generation, 48 h; P. falciparum luciferase growth in erythrocytes, 48 h; Potency, µM (top dose mostly 28.7 µM), inactives show at the top dose activity change, negative = inhibition, most hits filed as inhibitors; 310,000 compounds, 5.9% hits
#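 Luciferase-expressing parasites in RBCs, 2% Hct / 0.1% parasitemia final; RPMI 1640 + 0.5% Albumax; 37 C, 5% CO2, one generation; luminescence read-out, lower signal = inhibition.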
# VACV mCherry inh: inhibitors of vaccinia virus infection (mCherry reporter signal) | Potency, µM (top dose mostly 36.5 µM), inactives show at the top dose activity change, negative = inhibition, actives largely listed as inhibitors | 310,000 compounds, 0.63% hits | Vaccinia virus mCherry reporter infection, fluorescence | AID 720579; calls by dose curve; tested in A549 cells; also: nearly all actives have a fitted effect of over 35% in size
# VACV Venus inh: vaccinia inhibition (Venus reporter). 330,000 compounds, 0.46% hits. Potency, µM (titrated, usually from 36.5 µM), for inactives: at the top dose activity change, negative = inhibition, most hits filed as inhibitors. Vaccinia virus Venus reporter expression, fluorescence; calls by dose curve; tested in A549 cells; also: nearly all actives have a fitted effect of over 30% in size
# Pf growth 96h: P. falciparum growth inhibition at 96 hours; P. falciparum luciferase reporter growth, 96 h; Potency, µM (top dose mostly 28.7 µM), for inactives: top-dose activity change, negative = inhibition, hits mostly inhibitors; 320,000 compounds, 6.9% hits; AID 504834
#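 Two parasite generations (96 h, 37 C, 5% CO2) of compound exposure in infected erythrocytes (0.05% parasitemia, 2% hematocrit). Luciferase-reporter P. falciparum; decreased luminescence indicates inhibited growth, aimed at apicoplast-acting delayed death.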
# * hit, by the source's call; i = inactive; ? = inconclusive; / = not tested or not shown; [ ] = dose if it differs, or a comment. Most compounds without a hit are left out; they make up all but 8.7% or so of the library. Unless noted, calls follow the shape of the dose curve; as a rule, active = well fitted curve in the direction sought with a large enough effect; inconclusive = small, poorly fitted or top-dose-only effect, or another doubt; inactive = no such curve, though single readings can be large; an effect the other way counts as inactive or inconclusive. Unless noted, % is scaled to controls: 0 for no effect and ±100 for the full control effect; potency is read from the fitted curve at half-maximal effect.
SMILES,AMA1 RON2 block,Pf growth 48h,VACV mCherry inh,VACV Venus inh,Pf growth 96h
N#C/C(=C(/O)CCl)c1nc2ccccc2[nH]1,62.8%,?,?,?,10.4µM*
OC(CC#CCN1CCCCCC1)(c1ccccc1)C1CCCC1 (centres undefined),-5.6%,?,/,/,2.94µM*
COc1ccc([C@H]2[C@H](C(=O)C(C)(C)C)N3N=Cc4ccccc4C3[C@]23N=C(c2ccccc2)OC3=O)cc1OC (some centres undefined),1.2%,?,/,/,?
Cc1ccc(-c2nc3c(c(=O)[nH]c(=O)n3CC(C)C)n2CC(C)C)cc1[N+](=O)[O-],-21.7%,?,i,-6.9%,?
COC(=O)CCC(=O)OC1(C)C(=O)C=C2C=C(C3CC3)N(C3CCCCC3)C=C2C1=O (centres undefined),15.9%,?,i,-6.7%,?
CCOC(=O)c1c(C)[nH]c(C(=O)OC(C(=O)N(C)C)c2ccccc2)c1C (centres undefined),/,/,-19.8%,-16.7%,/
CC(C)NCC(O)c1ccccc1Cl (centres undefined),/,7.57µM*,/,/,12µM*
Cc1ccc(C)c(S(=O)(=O)c2cnc(SCC(=O)Nc3ccc(F)cc3F)[nH]c2=O)c1,/,/,7.0%,9.3%,/
Cc1ccc(NC(=O)CCn2cccn2)cc1Cl,/,/,-9.8%,-8.0%,/
Cc1c(C(=O)NCc2ccccn2)oc2ccc(S(=O)(=O)N3CCC4(CC3)OCCO4)cc12,67.2%,13.1µM*,i,-8.1%,?
Cc1nc2c(cc1NC(=O)c1ccccc1)nc(C)n2Cc1ccccc1,-10.2%,-19.0%,/,/,11.7µM*
O=c1cc(CSc2nnc(COc3cccc4ccccc34)o2)c2ccccc2[nH]1,23.2%,79.4%,-9.6%,-10.9%,11.7µM*
Cc1ccc(N(C)C(=O)CC(C)S(=O)(=O)c2ccc3c(c2)NC(=O)CO3)cc1 (centres undefined),9.5%,18.8%,-10.7%,-8.5%,3.7µM*
CC(C)[N+]1(C)[C@@H]2CC[C@@H]1CC(OC(=O)C(CO)c1ccccc1)C2 (some centres undefined),-0.5%,-3.8%,-1.4%,-9.3%,22.7%
CCN(CC)S(=O)(=O)c1ccc(/C=C/C(=O)Nc2ccc(F)cc2F)cc1,1.0%,?,/,/,6.57µM*
O=C(CCl)N(Cc1cc(=O)[nH]c2ccccc12)c1ccccc1,-22.0%,10.4µM*,?,?,10.4µM*
CCOCCCn1c(N)c(C(=O)Nc2sc3c(c2C(=O)OC)CCCC3)c2nc3ccccc3nc21,-1.5%,14.7µM*,?,-13.0%,?
CC(C)CN(C(=O)COC(=O)c1c2c(nc3ccccc13)CCC2)c1c(N)n(Cc2ccccc2)c(=O)[nH]c1=O,4.9%,8.28µM*,-28.2%,-23.6%,6.57µM*
Cc1ccc(/C=C(\C#N)c2nc3ccccc3[nH]2)s1,-3.7%,?,-14.7%,-7.3%,1.65µM*
Cc1ncc2c(c1CNS(=O)(=O)N(C)C)CCN(C(=O)/C=C/c1ccccc1Cl)C2,/,/,-20.0%,-13.4%,/
C=CCOc1ccc(CNc2ccc(NC(=O)CCC)cc2)cc1OCC,-11.8%,14.7µM*,-5.3%,-4.3%,11.7µM*
COc1ccccc1N(C)S(=O)(=O)c1ccc(C(=O)Nc2ncc(C)s2)cc1,54.9%,?,-7.3%,-19.1%,?
CC(=O)Nc1cc(C(F)(F)F)ccc1Oc1cccc(Br)c1,14.2%,?,/,-16.9%,?
COc1ccccc1-c1ccnc(-n2ncc(C(=O)NCCc3ccccn3)c2C)n1,/,/,?,-15.4%,/
CCOc1ccc(NC(=O)C(=O)NCCc2sc(-c3ccc(C)cc3)nc2C)cc1,/,/,-0.5%,2.1%,/
SMILES,AMA1 RON2 block,Pf growth 48h,VACV mCherry inh,VACV Venus inh,Pf growth 96h
COc1ccc(C2c3[nH]c4ccccc4c3C[C@H]3C(=O)N(C)CC(=O)N23)cc1OC (some centres undefined),0.0%,?,/,/,?
COC(=O)C1(Cc2ccccc2)NC(c2ccccc2C)C2C(=O)N(c3ccc4c(c3)OCO4)C(=O)C21 (centres undefined),0.0%,11.7µM*,-14.0%,-2.7%,22.7%
COC(=O)c1ccc(C)c(NC(=O)c2nn(C)c(=O)c3ccccc23)c1,16.2%,?,/,/,13.1µM*
COc1ccc(-n2c(=O)c3c(c4cc(OC)ccc4n3C)n(CCC(C)C)c2=O)cc1,/,/,-15.3%,-8.5%,/
c1ccc(CNc2nc(N3CCN(Cc4ccccc4)CC3)nc3ccccc23)cc1,?,5.22µM*,?,-27.7%,?
CCC(=Nc1ccccc1O)C1=C(O)CC(c2ccccc2)CC1=O (centres undefined),-6.4%,?,/,/,?
COc1ccccc1C(=O)N1CCCC(c2nc(SCCN3CCOCC3)ncc2C)C1 (centres undefined),/,/,-10.9%,-0.3%,/
COc1ccccc1-c1nnc2sc(C3CCCCC3)nn12,0.0%,10.4µM*,-2.3%,-13.8%,20.5%
CCOC(=O)CC(=O)CSc1nc2ccccc2c(=O)n1CCc1ccc(S(N)(=O)=O)cc1,/,/,-5.9%,-9.0%,/
CN(C)c1ncnc2c1ncn2C1OC(CO)C(O)C1O (centres undefined),-5.9%,-18.1%,12.6µM*,10µM*,/
Cc1ccc(CN2C(=O)CN(C3CCC(C)CC3)C(=O)C2c2ccc(F)cc2)cc1 (centres undefined),/,/,1.6%,2.3%,/
COc1cc(C2CC(=O)Oc3c2c(=O)n(C)c2ccccc32)cc(OC)c1OC (centres undefined),-3.7%,4.0%,/,/,?
O=C(Nc1cccc(NC(=O)c2ccc(-c3ccc(Br)cc3)o2)c1)c1ccco1,-3.1%,9.28µM*,/,/,?
Cc1ccc(NC(=O)C(=O)NCC(c2cccnc2)N2CCN(c3ccccc3F)CC2)cc1Cl (centres undefined),/,/,-18.5%,-17.2%,/
CCOc1ccc(NC(=O)c2cc(C3CC3)nc3c2cnn3C(C)C)cc1OC,-5.4%,11.7µM*,/,/,13.1µM*
Cc1cc(O)c(CN2CC=C(c3ccccc3)CC2)cc1C(C)C,0.0%,0.294µM*,-18.6%,-18.4%,0.262µM*
COc1ccc(-c2n[nH]c3c2C(c2ccc(OC)c(OC)c2)N(c2ccccc2)C3=O)cc1 (centres undefined),5.3%,/,/,/,0.117µM*
CCSc1nnc(-c2ccccc2NC(=O)CC)c(=O)[nH]1,-11.0%,-18.1%,-7.8%,3.7%,4.65µM*
Cc1nc(NC(=O)C2CC2)sc1C(=O)NC1CCCCC1,26.8%,?,-10.8%,7.4%,-7.7%
CCc1ccccc1NC(=O)c1ccc(Cn2nc(N3CCN(c4ccccc4)CC3)ccc2=O)o1,/,/,-28.4%,-19.8%,/
Fc1ccc(C(Nc2ccccc2Cl)c2nnc(-c3ccccc3Cl)o2)cc1 (centres undefined),/,/,-2.1%,-1.8%,/
C=CCNc1nc(Nc2ccc(-c3nc4ccccc4o3)cc2)nc(N2CCOCC2)n1,6.6%,/,i,-16.9%,4.65µM*
CCC1CN(C(=O)Nc2cccc3c2CCCC3)c2cc(Cl)ccc2O1 (centres undefined),/,/,3.1%,-6.8%,/
CC(=O)Nc1ccc(S(=O)(=O)Nc2cccc(-c3ccc4nncn4n3)c2)cc1,-3.6%,-25.9%,-4.5%,-9.1%,2.08µM*
COCCn1c(C)cc(C(=O)CSc2nnc(-c3cccnc3)n2-c2ccccc2F)c1C,18.4%,10.4µM*,/,/,-26.8%
COC(=O)C1C(c2ccccc2)C(C(=O)OCc2ccco2)C1c1ccccc1 (centres undefined),10.7%,10.4µM*,/,/,-4.3%
Cc1ccc(CNC(=O)CC(C)S(=O)(=O)c2ccc3c(c2)NC(=O)CO3)cc1 (centres undefined),2.9%,5.7%,i,-12.8%,9.28µM*

# High-throughput results from PubChem.
